The values that follow come from PubChem BioAssay AID2530 (National Center for Advancing Translational Sciences (NCATS), 2010).

Each structure is given as a SMILES string. Inconclusive results are not listed. A call without a number means that no potency is given here. Calls of active or inactive are those of the source. Calls follow the shape of the dose curve; as a rule, active = well fitted inhibition curve with a large enough effect; inconclusive = small, poorly fitted or top-dose-only effect; inactive = flat fitted curve, though single readings scatter.
Potency is read from the fitted curve at half-maximal effect.

The test has as its target Luciferin 4-monooxygenase (Photuris pensylvanica) (UniProt Q27757). Briefly: Secondary Assay for Luciferase (Kinase-Glo TM) Inhibition Counterscreen. The conditions noted are these: Kinase-Glo luciferase enzyme, luminescence; series mostly up to 58.1 µM. In short, it runs like this: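 Inhibition was fitted with the Hill equation after normalizing luminescence to DMSO (basal) and 40 uM SIB 1757 (full inhibition). Kinase-Glo luciferase ran for 8 min at room temperature in imidazole buffer pH 7.2 with KCl, MgCl2 and 10 uM ATP.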
For `Cc1ccc(C)c(OC2=NS(=O)(=O)c3ccccc32)c1`, the Potency result is “inactive”.

Turning to `Cc1ccc(N2C(=O)c3ccccc3C2O)nc1` (centres undefined), the Potency was 6.51 µM (active).

Consider `Cc1cc(N2C(=O)c3ccccc3C2=O)no1`, for which the Potency result is “inactive”.

`O=C1c2ccccc2C(=O)N1Cc1cccnc1`: the Potency entry was “inactive”.

Regarding `CC(C)(C)NC(=O)C(c1ccncc1)N(C(=O)Cn1nnc(-c2ccc(F)cc2)n1)c1ccccc1` (centres undefined), the Potency entry was “inactive”.

For `Fc1ccc(-c2nc3n(n2)Cc2ccccc2-3)cc1`, the Potency is 7.3 µM (active).

`c1c2c(cc3sc(N4CCCCC4)nc13)OCO2`: the Potency was 10.3 µM (active).

Regarding `O=C1c2ccccc2C(=O)N1c1cccc2ccncc12`, the Potency result is “inactive”.

Consider `O=C1c2ccccc2C(=O)N1c1cncc2ccccc12`, for which the Potency entry was “inactive”.

Turning to `O=C(/C=C/c1ccc2c(c1)OCO2)c1ccccn1`, the Potency was 5.8 µM (active).

Regarding `Cc1cc(C)n2c(Nc3ccccc3)c(-c3ccc(C)o3)nc2n1`, the Potency result is “inactive”.

Turning to `Cc1nc(-c2ccc(C(=O)Nc3ccccc3F)cc2)cs1`, the Potency is 11.6 µM (active).

Take `Nc1ncnc2c1ncn2C1OC(COP(=O)(O)O)C(O)C1O` (centres undefined): the Potency is 4.61 µM (active).

Consider `Cc1ccc(NS(=O)(=O)c2ccc(N3CCCC3=O)cc2)cc1C`, for which the Potency entry was “inactive”.

For `Cc1ccc(NS(=O)(=O)c2cccc(Cl)c2)cc1C`, the Potency entry was “inactive”.

Consider `Cc1ccc(NS(=O)(=O)c2cc3c(cc2-c2ccsc2)NC(=O)CO3)cc1C`, for which the Potency result is “inactive”.

`O=C1c2ccccc2C(=O)N1c1ncccc1O`: the Potency result was “inactive”.

For the compound `CC(=O)N1CCCc2cc(S(=O)(=O)Nc3ccc(C)c(C)c3)ccc21`, the Potency entry is “inactive”.

Turning to `CC(=O)Nc1cccc(S(=O)(=O)Nc2ccc(C)c(C)c2)c1`, the Potency entry was “inactive”.
